This is part of a sample that, as a whole, favours compounds with a hit. Of some 83,000 tested, about 20% had one in any assay.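 Assay: single dose, 48 h. Readout: percent growth (0 = no net growth; negative = cell death). Active: <10.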 Activity calls are given as the source filed them.
What was measured:
Experiment in all cases: NCI-60 one-dose screen, 48 h (100 = growth as untreated, 0 = no growth, -100 = all killed)
[1] = tested on: SR leukemia; settings: 10 µM unless noted
[2] = tested on: RPMI-8226 leukemia; settings: 10 µM
[3] = tested on: OVCAR-8 ovarian; settings: 10 µM unless noted
[4] = tested on: OVCAR-5 ovarian; settings: 10 µM unless noted
[5] = tested on: SK-OV-3 ovarian; settings: 10 µM
[6] = tested on: IGROV1 ovarian; settings: 10 µM unless noted
[7] = tested on: OVCAR-3 ovarian; settings: 10 µM unless noted
[8] = tested on: HS 578T breast; settings: 10 µM unless noted
[9] = tested on: NCI/ADR-RES ovarian; settings: 10 µM unless noted
[10] = tested on: T-47D breast; settings: 10 µM
[11] = tested on: BT-549 breast; settings: 10 µM unless noted
[12] = tested on: MDA-MB-435 melanoma; settings: 10 µM unless noted
[13] = tested on: SW-620 colon; settings: 10 µM unless noted
[14] = tested on: MCF7 breast; settings: 10 µM unless noted
[15] = tested on: HCT-116 colon; settings: 10 µM unless noted
[16] = tested on: HCC-2998 colon; settings: 10 µM unless noted
[17] = tested on: KM12 colon; settings: 10 µM unless noted
[18] = tested on: OVCAR-4 ovarian; settings: 10 µM unless noted

Measured: growth

Cc1cc(NS(=O)(=O)c2ccc(NC(=O)COc3ccc(-c4cc5ccccc5[nH]4)cc3)cc2)no1
inactive: [2] 24.9% | [3] 32.3% | [4] 52.3% | [5] 13.7% | [6] 35.3% | [8] 16.6% | [11] 11.9% | [13] 15.9% | [17] 10.3%
active: [1] -5.32% | [7] -0.541% | [9] 9.15% | [10] -19.8% | [12] -11.9% | [14] 1.1% | [15] 2.8% | [16] -1.25%

CCCCCCCC/C=C\CCCCCCCCOc1cccc(CC(=O)NCC[N+]2(C)CCCC2)c1
active: [6] -15.7%
inactive: [1] 43.1% | [2] 77.3% | [3] 85.5% | [4] 53.8% | [18] 77.1% | [7] 96.2% | [8] 77.5% | [9] 108% | [11] 115% | [13] 77.9% | [14] 73.4% | [15] 76.2% | [16] 75.9% | [17] 69.2%

O=C(NC1CC1)c1cc2n(n1)CC(c1ccccc1)N2 (stereo unspecified)
inactive: [1] 104% | [2] 112% | [3] 105% | [4] 95.9% | [18] 104% | [6] 100% | [7] 112% | [8] 83.8% | [9] 104% | [11] 99.7% | [13] 95.4% | [14] 85.9% | [15] 102% | [16] 101% | [17] 102%

Clc1ccc2c(c1)C[C@H]1C[C@@H](c3cccs3)N2O1
inactive: [1] 82.4% | [2] 86.7% | [3] 99.9% | [4] 89.5% | [5] 98.9% | [6] 94.5% | [7] 114% | [9] 102% | [10] 97.1% | [11] 105% | [12] 95.9% | [13] 99.1% | [14] 105% | [15] 105% | [16] 99.8% | [17] 104%

O=C(N/N=C/c1ccc2c(c1)OCO2)c1cnn2c1NC(c1ccccc1)C2 (stereo unspecified)
inactive: [1] 31.6% | [2] 76.4% | [3] 66.8% | [4] 78.1% | [18] 48.9% | [6] 51.5% | [7] 25.2% | [8] 32.5% | [9] 55.6% | [11] 60.6% | [13] 43.6% | [14] 33% | [15] 25.1% | [16] 45.3% | [17] 21.3%

CC1=C(C/C=C(\C)CCC[C@H](C)CCC[C@H](C)CCCC(C)C)C(=O)c2ccccc2C1=O
inactive: [1] 94.9% | [2] 106% | [3] 100% | [4] 105% | [5] 103% | [6] 111% | [7] 119% | [9] 111% | [10] 110% | [11] 96.7% | [12] 108% | [13] 104% | [14] 108% | [15] 98.8% | [16] 108% | [17] 105%

COc1ccc(NS(=O)(=O)c2ccc(-c3cnc(C4CC4)o3)cc2)cc1
inactive: [1] 40.8% | [2] 74.9% | [3] 81.5% | [4] 78.6% | [18] 60.8% | [6] 62.8% | [7] 27.4% | [8] 42.4% | [9] 30.3% | [11] 58.6% | [13] 20.1% | [14] 29.4% | [15] 38.8% | [16] 85.9% | [17] 40.2%
active: [12] 1.55%

N#Cc1c(-c2cccc(F)c2)cc(-c2ccc(Br)s2)[nH]c1=O
inactive: [1] 40.7% | [2] 73.9% | [3] 83.3% | [4] 102% | [18] 92% | [6] 67.3% | [7] 39.5% | [8] 69% | [9] 44.7% | [11] 65.7% | [13] 28.6% | [14] 63.4% | [15] 30.8% | [16] 110% | [17] 60.1%

COc1ccc(/C=N\N2CCOCC2)cc1OC1CCCC1
inactive: [1] 101% | [2] 103% | [3] 104% | [4] 103% | [18] 97.6% | [6] 107% | [7] 114% | [8] 90.7% | [11] 83.8% | [12] 106% | [13] 100% | [14] 93.2% | [15] 87.9% | [16] 112% | [17] 106%

CCCCCCCC/C=C\CCCCCCCCOc1cccc(CC(=O)NCC[N+]2(C)CCCCC2)c1
inactive: [1] 34.7% | [2] 67.1% | [3] 74.3% | [4] 39.6% | [18] 66.3% | [7] 89.9% | [8] 73.9% | [11] 95.3% | [12] 82.1% | [13] 59.7% | [14] 75.7% | [15] 71.5% | [16] 67.9% | [17] 43.6%
active: [6] -37%

CCOC(=O)c1cn2c3c(cc(F)cc3c1=O)C(CC)c1ccccc1C2 (stereo unspecified)
inactive: [1] 66.2% | [2] 64.2% | [3] 95.9% | [4] 104% | [5] 104% | [6] 93.1% | [7] 92.9% | [9] 91.2% | [10] 93.1% | [11] 96.7% | [12] 93.9% | [13] 107% | [14] 90.3% | [15] 102% | [16] 93.7% | [17] 102%

CCC(C)Oc1cc(/C=N/NC(=O)c2cnn3c2NC(c2ccccc2)C3)ccc1OC (stereo unspecified)
inactive: [1] 25.8% | [2] 45.7% | [3] 47.2% | [4] 61.3% | [18] 48.3% | [6] 48.1% | [9] 18.6% | [11] 40.7% | [13] 27.3% | [14] 18.5% | [15] 22% | [16] 72.3% | [17] 20.2%
active: [7] 2.52% | [12] 0.38%

Cc1nc2ccc(Cl)cc2n1C
inactive: [1] 96.7% | [2] 97.4% | [3] 101% | [4] 103% | [18] 114% | [6] 106% | [7] 109% | [8] 99.6% | [9] 112% | [11] 103% | [12] 109% | [13] 108% | [15] 109% | [16] 111% | [17] 104%

COc1ccc(/C=N/NC(=O)c2cnn3c2NC(c2ccccc2)C3)cc1OC1CCCC1 (stereo unspecified)
inactive: [1] 47.2% | [2] 79% | [3] 85% | [4] 101% | [18] 76.5% | [6] 101% | [7] 106% | [8] 88% | [9] 92.7% | [11] 93.3% | [12] 61.7% | [13] 97.5% | [14] 86.2% | [15] 82% | [16] 110% | [17] 81.3%

COc1ccc(/C=N/OCC(O)CNCc2ccccc2)cc1OC1CCCC1 (stereo unspecified)
inactive: [1] 87% | [2] 98.3% | [3] 104% | [4] 101% | [18] 91.2% | [6] 95.7% | [7] 104% | [8] 111% | [9] 104% | [11] 90.9% | [12] 99.4% | [13] 103% | [14] 93.9% | [15] 95.2% | [16] 110% | [17] 104%

CCCCC/C=C\C/C=C/CCCCCCCCNC(=O)Nc1ccc([N+](=O)[O-])cc1
inactive: [1] 34.9% | [2] 12.8% | [3] 52.9% | [4] 113% | [18] 93% | [6] 46.3% | [7] 21.3% | [8] 88.2% | [9] 21.5% | [11] 109% | [12] 68.3% | [13] 31.6% | [14] 103% | [15] 40% | [16] 95.3% | [17] 23.9%

O=C(c1cnn2c1NC(c1ccc(F)cc1)C2)N1CCCCC1 (stereo unspecified)
inactive: [1] 107% | [2] 103% | [3] 106% | [4] 102% | [18] 98.7% | [6] 103% | [7] 106% | [9] 109% | [11] 110% | [12] 94.8% | [13] 102% | [14] 93.2% | [15] 98.2% | [16] 113% | [17] 106%

CCOC(=O)c1cnn(CC(O)c2ccc(F)cc2)c1NC(=O)Nc1ccccc1F (stereo unspecified)
inactive: [1] 105% | [2] 82.9% | [3] 104% | [4] 101% | [18] 81.7% | [6] 101% | [7] 107% | [8] 97.3% | [9] 101% | [11] 80.1% | [12] 102% | [13] 101% | [14] 93.1% | [15] 89.4% | [16] 115% | [17] 94.3%

CCCCC(O)Cn1ncc(C(=O)OCC)c1NC(=O)NCc1ccccc1C(F)(F)F (stereo unspecified)
inactive: [1] 87.9% | [2] 88.6% | [3] 98.7% | [4] 105% | [18] 85% | [6] 99% | [7] 108% | [8] 106% | [11] 92% | [12] 99.5% | [13] 104% | [14] 94.1% | [15] 89.6% | [16] 108% | [17] 101%

COc1c(Cl)ccc2c(-c3nc4cc(Cl)c(F)cc4s3)cc(=O)oc12
active: [6] -59.8%
inactive: [1] 23.2% | [2] 49% | [3] 62.5% | [4] 96.5% | [5] 104% | [7] 75.5% | [8] 100% | [9] 33% | [11] 107% | [12] 102% | [13] 90.9% | [14] 96.2% | [15] 88.4% | [16] 108% | [17] 79.4%

Reference: PubChem BioAssay (NCI)
